What was measured:
PEG-3 [1] = target: PEG-3 (UniProt Q6IN02); test: Peg3 promoter luciferase inhibitors, potency, dose response, cell-based, HeLa, CREF/GAPDH counter-screen panel (AID 624167); details: CREF/GAPDH counter-screens; HeLa PEG-Prom luciferase reporter, overnight, run 1, dose range 1, at 100 µM (top of the series) unless noted
PEG-3 [2] = target: PEG-3 (UniProt Q6IN02); test: as above; details: CREF/GAPDH counter-screens; HeLa PEG-Prom luciferase reporter, overnight, run 2, dose range 1, at 100 µM (top of the series) unless noted

Chain of PEG-3 (Q6IN02 whole entry, looked up): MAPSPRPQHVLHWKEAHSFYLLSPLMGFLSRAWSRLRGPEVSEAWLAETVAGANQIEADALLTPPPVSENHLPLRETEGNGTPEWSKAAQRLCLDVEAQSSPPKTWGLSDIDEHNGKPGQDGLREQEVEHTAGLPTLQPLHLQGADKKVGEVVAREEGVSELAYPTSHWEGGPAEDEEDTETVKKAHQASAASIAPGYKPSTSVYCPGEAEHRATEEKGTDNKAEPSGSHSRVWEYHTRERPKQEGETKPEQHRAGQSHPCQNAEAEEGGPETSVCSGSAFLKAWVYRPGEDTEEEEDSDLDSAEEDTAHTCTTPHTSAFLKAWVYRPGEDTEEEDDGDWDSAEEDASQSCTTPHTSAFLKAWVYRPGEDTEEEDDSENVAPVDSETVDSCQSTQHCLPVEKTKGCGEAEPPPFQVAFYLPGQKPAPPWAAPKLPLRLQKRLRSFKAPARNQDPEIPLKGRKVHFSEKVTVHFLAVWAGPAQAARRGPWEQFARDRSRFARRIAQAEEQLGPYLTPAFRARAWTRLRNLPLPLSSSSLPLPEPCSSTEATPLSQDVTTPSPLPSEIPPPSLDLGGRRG

| SMILES | inhibition (PEG-3 [1]) [%] | inhibition (PEG-3 [2]) [%] |
| --- | --- | --- |
| COC(=O)c1cc(=O)n(Cc2ccco2)c(=Nc2ccc(F)cc2)s1 | 102 | 102 |
| CCOc1ccc(Nc2c3ccccc3nc3ccccc23)cc1 | 97.9 | 101 |
| COc1ccc(-c2cc(C(F)F)n3ncc(C(=O)n4ccnc4C)c3n2)cc1 | 99.6 | 101 |
| CC(C)N1CCc2c(sc(NC(=O)c3cc4cc([N+](=O)[O-])ccc4s3)c2C(N)=O)C1 | 98.8 | 101 |
| CN(C)CCCNc1ncnc2oc(-c3ccccc3)c(-c3ccccc3)c12 | 102 | 101 |
| CC(=O)c1cccc(NC(=O)c2cccc3c(-c4cccnc4)coc23)c1 | 36.4 | 47 |
| COc1ccc(-c2cc(C(=O)N3CCN(c4ccccc4F)CC3)c3ccccc3n2)c(OC)c1 | 27.3 | 47.4 |
| Cc1ccc(NS(=O)(=O)c2cc3c4c(cccc4c2)C(=O)NC3=O)cc1C | 71.4 | 66.9 |
| COc1ccc(CN(C)C(=O)C(Cc2ccccc2)NC(=O)c2ccccc2)cc1F (stereo not drawn) | 99.1 | 98.2 |
| Cc1nc(-c2ccc(F)cc2)c(CC(=O)N(C)CC(=O)Nc2ccc(Cl)c(C(F)(F)F)c2)s1 | 99.8 | 102 |
| CC(C)(C)OC(=O)CC(S(=O)(=O)c1ccccc1)S(=O)(=O)c1ccccc1 | 102 | 101 |
| CCN(CC)CCSc1nnc2c3cc(C)ccc3n(Cc3ccccc3)c2n1 | 102 | 99.8 |
| CCN(Cc1ccccc1)S(=O)(=O)c1ccc(C(=O)N(CCCN(C)C)c2nc3cc4c(cc3s2)OCCO4)cc1 | 99.4 | 101 |
| O=S(=O)(NC1CC(NS(=O)(=O)OCC(Cl)(Cl)Cl)C2CCCCC12)OCC(Cl)(Cl)Cl (stereo not drawn) | 102 | 99.2 |
| Cc1ccc(C2(CCNCc3ccc(N(C)C)cc3)CCOC(C(C)C)C2)cc1 (stereo not drawn) | 99.6 | 101 |
| c1ccc(CCCNCCCn2cnc3c(OCc4ccccc4)ncnc32)cc1 | 99.5 | 101 |
| c1ccc(CN2CCC(Nc3nc(-c4cccnc4)nc4ccccc34)CC2)cc1 | 102 | 94.1 |
| Cc1cccc2c1-c1sc(C(=O)NCCCN3CCCC(C)C3)cc1CO2 (stereo not drawn) | 99.3 | 98.5 |
| O=C(O)CN1C(=O)/C(=C\c2ccccc2OCc2ccc(Cl)cc2Cl)SC1=S | 102 | 99.9 |
| CN1CCC(N(C)S(=O)(=O)c2ccc(NC(=O)COc3ccc(Br)cc3Cl)cc2)CC1 | 99.8 | 101 |

| SMILES | inhibition (PEG-3 [1]) [%] | inhibition (PEG-3 [2]) [%] |
| --- | --- | --- |
| CC(=O)c1ccc(Nc2cc(C)nc3ccc(C)cc23)cc1 | 99.2 | 102 |
| COc1ccc(CNCCC(c2ccccc2)c2ccc(OC(C)C)cc2)cc1OC (stereo not drawn) | 101 | 102 |
| O=C(NC1=C(NC2CCS(=O)(=O)C2)C(=O)c2ccccc2C1=O)c1ccccc1 (stereo not drawn) | 102 | 99.7 |
| c1cc2c3c(cccc3c1)NC1(CCC3(CC1)Nc1cccc4cccc(c14)N3)N2 | 97.7 | 102 |
| CCN1CCN(Cc2c(O)ccc3c2O/C(=C\C=C\c2ccccc2)C3=O)CC1 | 99.1 | 101 |
| CCCN(CCC)CCCNC(=S)Nc1ccc2nc(N3CCCC3)cc(C)c2c1 | 99.6 | 98.1 |
| O=C(O)c1ccc(N/N=C/c2ccc(OC(=O)c3ccccc3Cl)cc2)cc1 | 99.2 | 71.9 |
| Cc1ccc(C)c(OCC(O)CN2CCC(CN3C(=O)c4cccc5cccc(c45)C3=O)CC2)c1 (stereo not drawn) | 99.2 | 96.1 |
| COc1cc(N=Nc2c(O)c3ccccc3[nH]c2=O)c(OC)cc1N=Nc1ccccc1 | -11.2 | -33.1 |
| CCN1CCN(c2ncc(C(=O)Nc3cc(Cl)ccc3OC)c3ccccc23)CC1 | 100 | 98.7 |
| COCCn1c(C)cc(C(=O)CSc2nnc3ccccn23)c1C | 98.8 | 94.2 |
| CC1CCCCN1C(=O)c1cccc(NC2=C(Cl)C(=O)N(Cc3ccccc3)C2=O)c1 (stereo not drawn) | 101 | 101 |
| Cc1c(CCOC(=O)C23CC4CC(CC(C)(C4)C2)C3)sc[n+]1CC(=O)c1ccccc1 | 99.3 | 97.8 |
| O=C(Nc1ccc(S(=O)(=O)NC2=NCCCCC2)cc1)c1ccc([N+](=O)[O-])s1 | 102 | 101 |
| COC(=O)c1ccc(OCC2c3cc(OC)c(OC)cc3CCN2C(=O)c2ccco2)cc1 (stereo not drawn) | 77.9 | 73.5 |
| CCOC(=O)c1cccc(Nc2nc(-c3cccnc3)nc3ccccc23)c1 | 98.9 | 101 |
| Cc1cccc(N=C2Sc3nc4c(C)c(C)ccc4cc3CN2CCN2CCOCC2)c1 | 85.6 | 93.7 |
| O=[N+]([O-])c1cc(Cl)cc(/C=N\Nc2ccccn2)c1O | 28.9 | 40.5 |
| CCN(CC)CCOc1ccc(/C(=C(/Cl)c2ccccc2)c2ccccc2)cc1 | 102 | 102 |

— PubChem BioAssay
